Test results: PubChem BioAssay AID743415 (Broad Institute, 2014)
Potency and affinity values are given separately. The source made the active and inactive calls.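 How the source made its calls: active means compounds lowering Shn3 expression whose fitted half-maximal concentration is at most twice the top valid dose; inconclusive means flat partial decrease or an invalid curve fit; inactive means the rest.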

Assay: Shn3 transcript knock-down in Clone20 cells – cell-based, qPCR, cherry-pick, dose response (AID 743415)
Conditions: Shn3 mRNA qPCR, overnight; series mostly up to 35 µM

outcome, inactive:
COc1cccc(-n2c(C)nc3c(cnn3-c3ccc(Cl)cc3)c2=O)c1
CCCOC(=O)c1ccc(OCC(O)Cn2c(C)nc3ccccc32)cc1 (configuration not stated)
Cc1nc(NC(C)c2ccccc2)c2oc3ccccc3c2n1 (configuration not stated)
Cc1nc2scc(C)n2c(=O)c1S(=O)(=O)Nc1ccc(N2CCOCC2)c(Cl)c1
CCCCN1CC(COCc2ccccc2)Oc2cccc(Oc3ccc(C(C)C)cc3)c2S1(=O)=O (configuration not stated)
CCC(C)c1ccc(S(=O)(=O)N2CCN(C(=O)c3ccc(Cl)c(S(=O)(=O)N4CCOCC4)c3)CC2)cc1 (configuration not stated)
O=C(c1cc(COc2ccc3ncccc3c2)on1)N1CCCCCC1
Oc1ccc(-c2n[nH]c(C(F)(F)F)c2-c2ccccc2)c(O)c1
CC(C)Cn1c(N)c(C(=O)COC(=O)C2Cc3ccccc3CN2S(C)(=O)=O)c(=O)n(C)c1=O (configuration not stated)
COc1cc(NC(=O)c2cccc3c(-c4cccnc4)coc23)cc(OC)c1OC
CCOc1ccc(N(C)S(=O)(=O)c2cc(-c3cc(C)no3)ccc2C(C)C)cc1
CCCn1c(C)cc(C(=O)CN2C(=O)c3ccccc3S2(=O)=O)c1C
Cc1ccnc(SCC(=O)Nc2sc3c(c2C#N)CCCC3)n1
CCOC(=O)c1cn(CC(=O)Nc2cccc(Cl)c2C)nn1
Cc1ccc(CNC(=O)c2cc3c(C)nc4ccccc4c3o2)cc1
CCc1ccccc1NC(=O)COC(=O)c1c(C)nsc1NC
Cc1onc(-c2ccccc2Cl)c1C(=O)N(C)C1CCCCC1
Cc1ccc(-c2csc(N3CCC(NS(=O)(=O)c4ccc5c(c4)OCCO5)CC3)n2)cc1
Cc1ccc(-c2nc3ncccc3o2)cc1NC(=O)c1sc2ccccc2c1Cl
CCOC(=O)N1CCN(c2ccc(S(=O)(=O)N(Cc3ccccc3)Cc3ccccc3)cn2)CC1
CC1CCCC(NC(=O)c2cccc(S(=O)(=O)N3CCN(c4ccccc4)CC3)c2)C1C (configuration not stated)
CC(C)c1nc(SCC(=O)Nc2cccc(C(F)(F)F)c2)c2c(=O)n(C)c(=O)n(C)c2n1
CC(C)(C)C(=O)Nc1ccc(NC(=O)c2ccco2)nc1
CC(=O)N1c2ccc(S(=O)(=O)N3CCC(C(=O)N4CCN(c5cccc(C(F)(F)F)c5)CC4)CC3)cc2CC1C (configuration not stated)
COc1ccccc1NS(=O)(=O)c1cc(NC(=O)c2ccc(Cl)nc2)ccc1Cl
CCOc1cc(CNCCc2ccc(S(N)(=O)=O)cc2)ccc1OCc1ccccc1
O=C(CSc1c2c(nc3ccc(Cl)cc13)CCCC2)NCc1ccco1
Cc1ccc([C@@H]2CC(=O)[C@@H]3CN(S(=O)(=O)c4ccccc4C)[C@H](c4ccc(Cl)cc4)C[C@@H]3N2S(=O)(=O)c2ccc(C)cc2)cc1
COc1ccc(CC(=O)Nc2ccncc2Cl)cc1
Cn1nc(CC(=O)Nc2ccc3c(c2)OCCO3)c2ccccc2c1=O
Cc1cccc(-c2noc(CN(C(=O)C(c3ccccc3)c3ccccc3)C(C)C)n2)c1
CC1Cc2cc(S(=O)(=O)N3CCN(c4ccc(Cl)cc4)CC3)ccc2N1C(=O)C1CC1 (configuration not stated)
CNc1ccccc1C(C)(C)c1cc(-c2cccc(OC)c2)no1
Cc1ccccc1C(=O)N1CCN(c2ccc(NC(=O)CSc3ccc(Cl)cc3)cc2)CC1
CCN(CC)S(=O)(=O)c1ccc(S(=O)(=O)Nc2c(C)nn(C)c2C)cc1
c1ccc(CNc2ncnc3scc(-c4cccs4)c23)nc1
COc1ccc(C(=O)Nc2nc3ccccc3s2)c(OC)c1
